Compound activity deposited in PubChem by National Center for Advancing Translational Sciences (NCATS).
B2AR arrestin: beta2AR (human) beta-arrestin recruitment activity | P07550 | beta-arrestin recruitment to beta2AR, cell-based reporter | Potency, µM (series often up to 46.1 µM), usual class: activators | 330,000 tested, 0.02% active | AID 492947; active = well fitted activation curve with a large enough effect; inconclusive = small, poorly fitted or top-dose-only effect; also: nearly all actives have a fitted effect of over 65% in size
DRD3 antagonist: blocks the human D3 dopamine receptor | D3R cells, DiscoveRx beta-arrestin luminescence, antagonist mode; stronger effect = lower value | max response, negative = inhibition, % | 360,000 tested, 2.5% active | AID 652054; in the data active = max response below about -50%; inconclusive = no clear call, values can overlap the other calls
Target sequence (P35462 whole entry, looked up): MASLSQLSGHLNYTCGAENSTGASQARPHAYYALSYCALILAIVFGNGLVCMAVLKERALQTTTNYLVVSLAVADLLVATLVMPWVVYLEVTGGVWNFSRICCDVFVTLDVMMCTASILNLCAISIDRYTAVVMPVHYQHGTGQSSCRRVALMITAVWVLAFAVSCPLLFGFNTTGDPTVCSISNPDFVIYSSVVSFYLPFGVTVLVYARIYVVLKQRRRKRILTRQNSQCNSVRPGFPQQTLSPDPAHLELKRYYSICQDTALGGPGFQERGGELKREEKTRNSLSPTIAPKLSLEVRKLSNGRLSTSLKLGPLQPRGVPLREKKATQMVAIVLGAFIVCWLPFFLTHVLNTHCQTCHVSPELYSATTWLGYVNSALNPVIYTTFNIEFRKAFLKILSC
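Cells expressing the human receptor were seeded at 1500 cells/well, incubated overnight at 37 degrees C in 5% CO2, then exposed to library compounds with dopamine controls for 90 minutes at 37 degrees C before luminescent detection.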
Giardia killer: kills Giardia lamblia. Giardia lamblia trophozoite viability. activity change, % at 7.66 µM, hits read low. 340,000 tested, 0.15% active; in the data active = activity change below about -80%; inconclusive = between about -30% and that limit;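 also: parasites exposed to compound for two days anaerobically before the ATP read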
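Killing of trophozoites was scored by loss of ATP luminescence after a 48 hrs anaerobic exposure to compounds at 37 deg C, using 100 cells per well.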
D3 ag: D3 dopamine receptor (human) agonism. D3R DiscoveRx beta-arrestin cells, luminescence, 90 min. 410,000 tested, 0.58% active. max activation, %; in the data active = max activation above about 30%
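Cells at 1500/well, incubated overnight, then treated with pinned compounds (dopamine as control) for 90 min at 37 degrees C. DiscoveRx reagent added for 30 - 60 minutes at room temperature; luminescence read.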
A number is an active result; . = inactive; ? = inconclusive; / = not tested or not shown; ! = not active in a repeat. Rows were chosen to be rich in hits. Some 2.8% of all compounds tested hit in one or more screens of this group.

SMILES	B2AR arrestin	DRD3 antagonist	Giardia killer	D3 ag
COC(=O)C1=C(C)N(Cc2ccccc2)C(=NCCc2ccccn2)N[C@H]1c1cccc(C(F)(F)F)c1	.	.	.	.
COc1cc(N=Nc2ccccc2C(=O)O)ccc1O	.	-58	.	.
COc1ccc(-c2oc3ccc(-c4ccc5c(c4)OCO5)cc3c2C#CC2(O)CCCCC2)cc1	/	.	.	.
COc1ccc(-c2nc(C(=O)NCC3CCCO3)cc3c2[nH]c2ccccc23)cc1 (stereo not drawn)	.	.	.	34.1
CCn1c(O)c(N=NC(=O)CNC(=O)c2ccco2)c2ccccc21	.	.	.	.
Cc1ccc(NC(=O)c2cccn2-c2nnc(N3CCCCC3)s2)cc1Cl	/	/	/	.
Cc1ccc(NCc2nnc(SCC(=O)NCc3ccco3)n2CC2CCCO2)cc1Cl (stereo not drawn)	.	.	.	.
CCOC(=O)CSc1nnc(NCC(=O)OC)c(=O)[nH]1	.	-56.4	.	.
CCN1C(=NCc2ccc(OC)cc2)N[C@@H](c2ccccc2)C(C(=O)OC)=C1C	.	.	.	41
CC(C)(C)OC(=O)N1CCCC1C(=O)NC1COC2CC(n3cc(F)c(=O)[nH]c3=O)OC12 (stereo not drawn)	/	/	.	/
CC1(C)OC(=O)C2(Cc3cc([N+](=O)[O-])ccc3N3CCCCC32)C(=O)O1 (stereo not drawn)	/	/	.	/
COc1ccc(NC(=O)Cn2c(=O)n(CCCC(=O)NCc3ccccc3Cl)c(=O)c3ccccc32)c(OC)c1	/	/	/	.
OCC1(CCc2ccccc2)CCCN(CCCc2ccccc2)C1 (stereo not drawn)	.	-70	.	.
CCN(CC)S(=O)(=O)c1ccc(-c2nnc(SCC(=O)N3CCOCC3)o2)cc1	.	-63	.	.
Cc1cc(C)n(-c2cc(N3CCN(S(=O)(=O)c4ccc(C)c(C)c4)CC3)ccc2[N+](=O)[O-])n1	.	.	.	.
O=C(CCN1C(=O)/C(=C\c2cccs2)SC1=S)Nc1ccc(C(=O)O)cc1	.	.	.	.
Cc1nc(-c2ccc(Cl)cc2)oc1COC(C)(C)C(=O)O	/	/	/	.
CCOC(=O)c1cnn(-c2ccc(OC)cc2)c1C1CCN(C(=O)OC(C)(C)C)CC1	/	/	/	.
COc1ccc(OC)c(NC(=O)CS(=O)(=O)Cc2nc(-c3ccc(C)cc3)oc2C)c1	/	/	/	.
COc1cc(-c2ccc3oc(-c4cccc(C)c4)c(C#CC4(O)CCCCC4)c3c2)cc(OC)c1OC	.	.	.	42
COc1ccc(SCC(=O)Nc2ccc(N3CCN(C)CC3)c(F)c2)cc1	.	-56	.	.
Cc1ccc(NC(=O)Cn2c(=O)n(-c3ccc(CC(=O)NCC4CCCO4)cc3)c(=O)c3ccccc32)cc1 (stereo not drawn)	/	/	/	.
Cc1cc(C)c(NC(=O)OCCN2CCOCC2)c(C)c1	.	-60	.	.
O=C(NCCc1nc2ccccc2n1CCOc1cccc2ccccc12)C1CCCCC1	/	/	.	/
O=C(NCc1ccc2c(c1)OCO2)c1nc(S(=O)(=O)Cc2ccccc2)ncc1Cl	.	-66	.	.
SMILES	B2AR arrestin	DRD3 antagonist	Giardia killer	D3 ag
CCOC(=O)c1cnc2ccc(OC(F)(F)F)cc2c1Nc1ccccc1C(=O)O	/	/	/	30.7
CCCCCn1c(CN2CCN(c3cc(Cl)ccc3C)CC2)nc2c1c(=O)[nH]c(=O)n2C	.	.	.	86.8
COc1cnc(-c2ccccn2)nc1Oc1ccc(Cl)cc1	.	-73	.	.
COc1cc(-c2nc(C(=O)NC3CCN(Cc4ccccc4)CC3)cc3c2[nH]c2ccccc23)cc(OC)c1OC	.	-117.1	.	.
CCc1ccc(OC2(C)CCN(Cc3ccc(SC)cc3)C2)cc1 (stereo not drawn)	/	-60	/	.
CN(C)CCCOC(=O)N1c2ccccc2C=Cc2ccccc21	.	-61.5	.	.
COc1ccc(Cn2cc(C(=O)c3ccc(Cl)cc3)c(=O)c3cc4c(cc32)OCO4)cc1	/	/	/	.
O=C(N/N=C/c1cc(Cl)cc([N+](=O)[O-])c1O)c1ccc2c(c1)OCO2	.	-67.3	.	.
C/C=C/C(=O)[C@@H](C)[C@@H](/C=C/C[Si](C)(C)C)c1ccccc1	/	/	.	/
O=C(Cn1cnc2onc(-c3ccc(F)cc3)c2c1=O)Nc1ccc(F)c(Cl)c1	/	/	/	.
CC(C)(C)c1ccc(C(=O)OCCN2CCCCC2)cc1	.	.	.	.
Cc1ccc(CN(Cc2cc3cc(C)ccc3[nH]c2=O)Cc2nnnn2Cc2ccccc2)cc1	/	/	.	/
CN(CCOCCOc1ccc2ccccc2c1)Cc1ccccc1	.	-64.1	.	.
Cc1nc(C)c(C(=O)Nc2ncc([N+](=O)[O-])s2)o1	.	.	-88	.
CC1(C)OC(=O)C(=CNc2ncccn2)C(=O)O1	.	-68	.	.
CCCCN1C[C@H](CO)Oc2cccc(F)c2S1(=O)=O	/	.	.	.
CSCC[C@H](NC(=O)[C@H](Cc1ccccc1)n1c(=O)[nH]c2ccccc2c1=O)C(=O)N1CCC(C(=O)O)CC1	.	.	.	31.8
CC(C)CCN(C(=O)Cc1ccc(Cl)c(Cl)c1)c1c(N)n(Cc2ccccc2)c(=O)[nH]c1=O	.	-72.2	.	.
O=C(Nc1ccc(S(=O)(=O)NCc2cccnc2)cc1)c1ccccc1Cl	.	-82.5	.	.
CC(=O)N1N=C(c2cccc([N+](=O)[O-])c2)OC1(C)c1cccs1 (stereo not drawn)	.	.	.	.
O[C@@H](CNC[C@H](O)[C@H]1CCc2cc(F)ccc2O1)[C@@H]1CCc2cc(F)ccc2O1	/	/	/	.
O=C1c2ccccc2S(=O)(=O)c2cc(N3CCN(C(=O)c4ccccc4)CC3)ccc21	/	.	.	64
CC(C)NCC(O)c1ccc(O)c(O)c1 (stereo not drawn)	/	.	.	38.6!
COc1ccccc1-c1noc(CCC(=O)Nc2ccc(C)cc2C)n1	/	/	/	.
CC1(C(=O)Nc2cccc(C(F)(F)F)c2)Cc2c(-c3ccc4c(c3)OCO4)ccnc2O1 (stereo not drawn)	/	-59	/	.
SMILES	B2AR arrestin	DRD3 antagonist	Giardia killer	D3 ag
COc1ccc(C(c2nnnn2-c2ccc(OC)cc2)N2CCN(C/C=C/c3ccccc3)CC2)cc1 (stereo not drawn)	/	-89	/	.
Fc1ccc(-c2csc(=Nc3cccc(C(F)(F)F)c3)n2Cc2ccc3c(c2)OCO3)cc1	/	/	/	.
CCN(C(=O)COc1ccc(C(C)=O)cc1)c1cccc2ccccc12	.	-72	.	.
Cc1cccc(OCCNc2cc(N3CCN(C)CC3)ccc2[N+](=O)[O-])c1	.	-64.8	.	.
Cc1cc(F)ccc1NCc1ccccc1-c1nnc(-c2ccccc2Cl)o1	/	/	/	.
CC1CC(=O)N(CC(=O)Nc2ccc(F)cc2F)c2ccccc2S1 (stereo not drawn)	/	/	/	.
Cc1ccc(-n2ncc3c(Nc4ccc5c(c4)OCCO5)ncnc32)cc1C	/	/	/	48
COc1ccc(C2C3C=CCCC3(C)C(=O)N2Cc2ccccc2)cc1Cl (stereo not drawn)	/	/	.	/
Cc1ccc(C(C)C)c(OCCNCc2ccccc2)c1	.	.	.	.
N#CCCn1cc(CNCc2cccnc2)c(-c2ccccc2)n1	/	/	.	/
Cc1ccc(C(=O)N2[C@@H]3CN(C)C(=O)[C@@]2(C)[C@H]2C(=O)N(Cc4ccccc4)C(=O)[C@@H]32)cc1	/	.	.	31.9
COc1ccc(OCC(O)CN2CCN(c3ccccc3)CC2)cc1 (stereo not drawn)	?	?	.	.
Cc1[nH]n2c(=O)cc(-c3ccc([N+](=O)[O-])cc3)nc2c1-c1ccccc1	/	-80.8	.	.
O=C1NC[C@H](c2ccccc2)OC(=O)[C@@H](Cc2ccc(F)cc2)CC/C=C/C[C@@H]1CC(=O)N(CCO)Cc1ccccc1	.	-69.7	.	.
COc1cnc(-c2ccccn2)nc1Sc1cccc(Cl)c1	.	-71	.	.
